# Measured potencies and affinities stand elsewhere. Activity calls are given as the source filed them. How the calls were made is not given here.
# Assay: human cervical cancer cell viability loss – 24 h, plate reader, dry powder, cytotoxicity control, dose response (AID 686928)
# Conditions: HeLa cytotoxicity; series mostly up to 80 µM
row,SMILES,outcome
1,Cc1ccc2c(c1)c(=O)ncn2-c1cccc(Cl)c1,inactive
2,COc1cccc(-c2nnc(NC(=O)C3CCCCC3)o2)c1,inactive
3,O=C(CC1CCCCC1)Nc1nnc(-c2ccc3c(c2)CCCC3)o1,inactive
4,CCOC(=O)c1ccccc1Nc1cccc(Cl)c1,inactive
5,COC(=O)c1ccccc1Nc1cccc(Cl)c1,inactive
6,O=c1ncn(-c2cccc(F)c2)c2ccccc12,inactive
7,CCC(C)(C)C(=O)Nc1nnc(-c2ccc3c(c2)OCCO3)o1,inactive
8,O=C(Cc1ccc(-c2ccccc2)cc1)N[C@@H]1CCOC1 (racemic),inactive
9,Cn1nc(NC(=O)c2ccco2)c2cc3ccc(C(C)(C)C)cc3nc21,inactive
10,O=C(CSc1nc2c(c(=O)[nH]1)CCCC2)NC1CCCCC1,inactive
11,O=C(Nc1nnc(-c2ccc3c(c2)CCCC3)o1)C1CCC1,inactive
12,Cc1ccc2cc3c(NC(=O)c4ccc(C)o4)nn(C)c3nc2c1,inactive
13,CCn1nnnc1NCc1ccc(C(C)C)cc1,inactive
14,COc1ccccc1-c1nnc(NC(=O)C2CCCCC2)o1,inactive
15,O=c1ncn(-c2cccc(Cl)c2)c2ccccc12,inactive
16,CCc1nc(=O)c2ccccc2n1-c1cccc(Cl)c1,inactive
17,O=C(Nc1nnc(-c2ccncc2)o1)C1CCC1,inactive
18,O=c1ncn(Cc2ccc(Cl)cc2)c2ccccc12,inactive
19,CN1CCC(C(=O)Nc2nnc(-c3ccc4c(c3)OCCO4)o2)CC1,inactive

row,SMILES,outcome
1,NC(=O)c1ccccc1Nc1ccccc1,inactive
2,Cc1ccc2cc3c(NC(=O)C4CCCC4)nn(C)c3nc2c1,inactive
3,Cc1ccc2cc3c(NC(=O)c4cccs4)nn(C)c3nc2c1,inactive
4,O=C(CC1CCCCC1)Nc1nnc(-c2cccnc2)o1,inactive
5,O=C(Cc1ccc(-c2ccccc2)cc1)NC1COC1,inactive
6,c1ccc(CNc2nnc(-c3ccc4c(c3)OCCO4)o2)cc1,inactive
7,O=c1ncn(-c2ccccc2Cl)c2ccccc12,inactive
8,O=C(Nc1nnc(-c2cccnc2)o1)C1CCC1,inactive
9,O=c1nc(Cc2ccccc2)n(-c2cccc(Cl)c2)c2ccccc12,inactive
10,O=C(Nc1nnc(-c2cccnc2)o1)C1CCCCC1,inactive
11,Cc1ccc2cc3c(NC(=O)Cc4ccco4)nn(C)c3nc2c1,inactive
12,CCn1nnnc1/N=C/c1ccc(N2CCCCC2)cc1,inactive
13,Cn1nc(NC(=O)c2ccco2)c2cccnc21,inactive
14,Cn1ccc(NC(=O)c2ccco2)n1,inactive
15,O=c1ncn(-c2ccc(F)c(Cl)c2)c2ccccc12,inactive
16,Cc1ccc2c(=O)ncn(-c3cccc(Cl)c3)c2c1,inactive
17,O=C(Cc1ccc(-c2ccccc2)cc1)NC1CCC1,inactive
18,Cn1cnc(=O)c2ccccc21,inactive
19,O=C(Nc1nnc(-c2ccc3c(c2)OCCO3)o1)C1CCCC1,inactive

# From PubChem BioAssay AID686928 (Broad Institute, 2013)
